Reference: PMC5540273 (PLoS ONE, 2017)

What was measured:
Details in all cases: concentration: 1 μM, replicates: in singlicate; n = 1
ACVR1B = test system: ACVR1B
ACVR1 = test system: ACVR1
ACVR2A = test system: ACVR2A
ACVR2B = test system: ACVR2B
ACVRL1 = test system: ACVRL1
ADCK3 = test system: T1, ADCK3
T1 construct: gene CABC1

ADCK4 = test system: ADCK4
AKT1 = test system: AKT1
AKT2 = test system: AKT2
AKT3 = test system: AKT3
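Note: KINOMEscan kinase panel screen.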

Compound | %Inh (ACVR1B) [%] | %Inh (ACVR1) [%] | %Inh (ACVR2A) [%] | %Inh (ACVR2B) [%] | %Inh (ACVRL1) [%] | %Inh (ADCK3) [%] | %Inh (ADCK4) [%] | %Inh (AKT1) [%] | %Inh (AKT2) [%] | %Inh (AKT3) [%]
COC(=O)c1c(-c2ccccc2)c2cc(Br)ccc2c(=O)n1Cc1ccc(NC(=O)CCC(=O)O)cc1 | 0 | 0 | 0 | 0 | 0 | 0 | 0 | 12 | 11 | 0
COc1cc2ncn(-c3cc(OCc4ccncc4)c(C(N)=O)s3)c2cc1OC [GSK336313] | 0 | 9 | 0 | 0 | 0 | 0 | 20 | 0 | 1 | 0
COc1cc2nccc(Nc3cccc(Oc4ccccc4)c3)c2cc1OC.Cl [GW284543] | 12 | 0 | 0 | 0 | 0 | 32 | 22 | 0 | 7 | 0
COc1ccc(-c2cc3c(C)nc(N)nc3n([C@H]3CC[C@H](OCCO)CC3)c2=O)cn1 | 9 | 4 | 0 | 0 | 0 | 0 | 0 | 6 | 0 | 1
CC(C)(C)c1ccc(C(=O)Nc2cn3cc(-c4ccccc4)ccc3n2)cc1 | 0 | 5 | 0 | 0 | 5 | 25 | 0 | 0 | 0 | 0
COc1cc2ncn(-c3cc(OCc4ccc(S(C)(=O)=O)cc4)c(C(N)=O)s3)c2cc1OC [GW869979] | 0 | 51 | 0 | 0 | 4 | 31 | 0 | 0 | 0 | 0
CCC(=O)c1c(-c2ccccc2)c2cc(Cl)ccc2c(=O)n1Cc1cc(S(C)(=O)=O)n(CCC(C)(C)O)n1 | 10 | 2 | 0 | 9 | 17 | 27 | 1 | 0 | 14 | 17
CCn1c(-c2nonc2N)nc2ccccc21 [SB-693162/GW549034] | 1 | 0 | 0 | 0 | 0 | 4 | 0 | 0 | 1 | 0
Nc1n[nH]c2ncc(-c3ccccc3)cc12 [SB-517081] | 0 | 8 | 0 | 5 | 0 | 7 | 19 | 0 | 12 | 0
COc1ccc(Nc2nccc(N3CCC(NS(=O)(=O)c4ccc(NC(C)=O)cc4)C3)n2)cc1 (centres unmarked) [GSK1379729] | 3 | 34 | 32 | 22 | 8 | 9 | 38 | 0 | 7 | 0
O=c1cc(N2CCOCC2)nc2n(Cc3ccc(F)c(Cl)c3)ccn12 [GSK2297099] | 0 | 0 | 0 | 0 | 0 | 0 | 11 | 0 | 13 | 0
C[C@@H]1CC[C@H](C(=O)NC2CCCCC2)CN1c1cc(-c2ccc3c(N)n[nH]c3c2)nc(N)n1 [GSK2291363] | 0 | 0 | 0 | 0 | 0 | 22 | 49 | 0 | 11 | 0
FC(F)(F)c1ccc(-c2ncn(CCCN3CCOCC3)c2-c2ccncc2)cc1 [SB-217780] | 10 | 0 | 0 | 0 | 4 | 1 | 8 | 0 | 0 | 28
COc1cc(Nc2nccc(N3CCC(NC(=O)C4COc5ccccc5O4)C3)n2)cc(OC)c1OC (centres unmarked) [GSK1379761] | 0 | 20 | 22 | 13 | 0 | 10 | 65 | 0 | 9 | 0
Nc1nccc2scc(-c3ccc4c(c3)CCN4C(=O)Cc3ccccc3)c12 [GSK2576924] | 0 | 10 | 42 | 0 | 0 | 13 | 0 | 0 | 11 | 0
Cc1nnc(-c2ccc3ncn(-c4ccc(S(C)=O)cc4)c3c2)o1 (centres unmarked) | 15 | 0 | 0 | 0 | 9 | 5 | 0 | 0 | 0 | 0
CCn1c(-c2ccoc2)nc2cnccc21 [SB-733887] | 0 | 15 | 0 | 18 | 0 | 10 | 20 | 0 | 14 | 0
CCCNC(=O)Nc1ccc(Oc2ncnc3ccn(C)c23)cc1 | 13 | 0 | 2 | 0 | 0 | 0 | 0 | 7 | 8 | 0
Nc1ncnc2c1ncn2-c1ccc(Cl)cc1 [AH2635] | 0 | 3 | 0 | 16 | 0 | 24 | 33 | 0 | 0 | 0
CCCC(=O)Nc1n[nH]c2ncc(-c3cccc4ccccc34)cc12 [SB-642057] | 0 | 26 | 0 | 9 | 59 | 5 | 5 | 0 | 39 | 0
CN(C)c1cc(-c2ccc3c(N)n[nH]c3c2)nc(N)n1 [GSK2219329] | 0 | 0 | 0 | 1 | 0 | 9 | 23 | 0 | 0 | 0

Compound | %Inh (ACVR1B) [%] | %Inh (ACVR1) [%] | %Inh (ACVR2A) [%] | %Inh (ACVR2B) [%] | %Inh (ACVRL1) [%] | %Inh (ADCK3) [%] | %Inh (ADCK4) [%] | %Inh (AKT1) [%] | %Inh (AKT2) [%] | %Inh (AKT3) [%]
CCC(=O)c1c(-c2ccccc2)c2cc(Cl)ccc2c(=O)n1Cc1cc(C(=O)NC2CC2)n(C)n1 | 0 | 0 | 0 | 0 | 0 | 0 | 10 | 0 | 7 | 0
CCC(=O)c1c(-c2ccccc2)c2cc(Cl)ccc2c(=O)n1Cc1ccc(C(=O)O)cc1 | 0 | 11 | 0 | 0 | 0 | 0 | 0 | 0 | 0 | 0
Nc1nc(N)c2nc(-c3ccccc3)[nH]c2n1 [SKF-12778] | 18 | 6 | 27 | 26 | 3 | 0 | 22 | 15 | 8 | 15
Cc1ccc(Oc2ccc(Nc3ncnc4cc[nH]c34)cc2C)cn1 | 27 | 2 | 0 | 0 | 0 | 16 | 0 | 17 | 0 | 0
Cc1nnc(-c2ccc(C)c(-c3ccc(C(=O)O)cc3)c2)o1 [GW608005] | 0 | 4 | 0 | 0 | 0 | 0 | 0 | 0 | 6 | 0
COc1ccc(CNC(=O)NC2CCN(c3ccnc(Nc4ccc(F)cc4)n3)C2)cc1 (centres unmarked) [GSK1379706] | 0 | 49 | 0 | 5 | 0 | 29 | 48 | 0 | 0 | 0
CCS(=O)c1ccc(-c2coc3ccc(-c4nnc(C)o4)cc23)cc1 (centres unmarked) | 0 | 5 | 0 | 0 | 6 | 5 | 0 | 0 | 0 | 0
COc1cccc(-n2cnc3c(N)ncnc32)c1 [SKF-97416] | 22 | 0 | 3 | 0 | 11 | 0 | 8 | 1 | 0 | 22
COc1ccc(-c2cc3c(C)nc(N)nc3n([C@H]3CC[C@H](O)CC3)c2=O)cn1 | 0 | 0 | 0 | 0 | 0 | 0 | 0 | 0 | 0 | 0
Cc1cc(Nc2nc(-c3cccc(C)n3)nc3ccccc23)ccn1 [GW872411] | 73 | 0 | 2 | 13 | 0 | 0 | 0 | 0 | 0 | 2
O=C(Nc1n[nH]c2nc(-c3ccccc3)c(Cl)cc12)C1CC1 [SB-734909] | 7 | 0 | 7 | 8 | 0 | 0 | 0 | 0 | 0 | 0
COC(=O)c1c(-c2ccccc2)c2cc(C)ccc2c(=O)n1Cc1ccccc1 | 0 | 0 | 7 | 0 | 0 | 0 | 0 | 0 | 3 | 0
Cl.c1ccc(Cn2cnc3cc(Nc4ncnc5ccccc45)ccc32)cc1 [GW272142] | 0 | 17 | 0 | 2 | 0 | 13 | 34 | 0 | 3 | 0
Cc1c(Cn2c(C)nn3c(=O)cc(N4CCO[C@H](C)C4)nc23)cccc1C(F)(F)F [GSK2373690] | 0 | 2 | 3 | 0 | 0 | 22 | 24 | 0 | 6 | 28
Cc1ccc(-c2ccc3c(ccc4sc5c(c43)NC[C@@H](C)N=C5N(C)C)n2)cn1 | 0 | 0 | 0 | 0 | 12 | 0 | 0 | 0 | 0 | 0
O=C(NCc1cccs1)c1cc(C(=O)c2c(Cl)cccc2Cl)c[nH]1 [GW823670] | 12 | 0 | 0 | 0 | 5 | 0 | 0 | 0 | 0 | 0
COc1cc2nccc(Nc3ccc(OCc4ccc(NC(C)=O)cc4)cc3)c2cc1OC.Cl [GW440135] | 0 | 25 | 0 | 1 | 4 | 15 | 23 | 6 | 0 | 0
CCS(=O)(=O)c1ccc(OC)c(Nc2ncc(-c3ccc(F)cc3)o2)c1.Cl [GW591947] | 0 | 0 | 0 | 0 | 0 | 1 | 15 | 0 | 0 | 9
O=C(Nc1ccc2c(c1)OCO2)NC1CCN(c2ccnc(NCc3ccc(F)cc3)n2)CC1 [GSK1379859] | 0 | 0 | 0 | 0 | 0 | 0 | 30 | 0 | 5 | 0
O=C(NCCNc1ccnc(Nc2ccc(F)cc2)n1)Nc1ccc2c(c1)OCO2 [GSK1379882] | 0 | 0 | 0 | 0 | 0 | 9 | 23 | 0 | 0 | 0
